Compound activity: PubChem, National Center for Advancing Translational Sciences (NCATS)
Shown is part of a subset that was picked to be rich in hits.
GRP78 ERSR act – inducers of ER stress response in human glioma cells | Potency, µM, for the others: top-dose activation, most hits filed as activators | AID 602332 | actives 0.02% (n = 420,000) | U87-MG GRP78 promoter luciferase reporter, 16 h; note: series mostly up to about 76 µM; % of control where 0% means no effect; nearly all actives have a fitted effect of over 35% in size
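Stably transfected U87-MG glioma cells carrying a GRP78-based luciferase sensor; 16 h compound incubation. Luminescence end-point read 10 min after Bright-Glo addition at room temperature.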
G9a block – inhibitors of human histone lysine methyltransferase G9a; AID 504332; Potency, µM (titrated, usually from 102 µM), for the others: top-dose activity, negative = inhibition, usual class: inhibitors; G9a H3K9 monomethylation, AlphaScreen, 2 h; Q96KQ7; actives 8.8% (n = 350,000); note: % is set by controls: 0 for no effect and ±100 for the full control effect; nearly all actives have a fitted effect of over 75% in size
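Enzyme 20 nM + cpd, 15 min RT; add b-H3K9 pep 500 nM / SAM 20 uM; 2 h RT; anti-H3K9me1 Ab 0.5 ug/mL + SA donor / anti-rabbit acceptor beads 20 ug/mL each, 10 min; AlphaScreen read.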
12-LOX inh – ALOX12 (human) lipoxygenase inhibition; purified 12hLO, xylenol orange hydroperoxide absorbance; Potency, µM (top dose mostly 108 µM), for the others: at the highest dose activity change, negative = inhibition, hits mostly inhibitors; actives 1.1% (n = 580,000); AID 1671190; note: % is set by controls: 0 for no effect and ±100 for the full control effect
Target sequence (P18054 whole entry, looked up): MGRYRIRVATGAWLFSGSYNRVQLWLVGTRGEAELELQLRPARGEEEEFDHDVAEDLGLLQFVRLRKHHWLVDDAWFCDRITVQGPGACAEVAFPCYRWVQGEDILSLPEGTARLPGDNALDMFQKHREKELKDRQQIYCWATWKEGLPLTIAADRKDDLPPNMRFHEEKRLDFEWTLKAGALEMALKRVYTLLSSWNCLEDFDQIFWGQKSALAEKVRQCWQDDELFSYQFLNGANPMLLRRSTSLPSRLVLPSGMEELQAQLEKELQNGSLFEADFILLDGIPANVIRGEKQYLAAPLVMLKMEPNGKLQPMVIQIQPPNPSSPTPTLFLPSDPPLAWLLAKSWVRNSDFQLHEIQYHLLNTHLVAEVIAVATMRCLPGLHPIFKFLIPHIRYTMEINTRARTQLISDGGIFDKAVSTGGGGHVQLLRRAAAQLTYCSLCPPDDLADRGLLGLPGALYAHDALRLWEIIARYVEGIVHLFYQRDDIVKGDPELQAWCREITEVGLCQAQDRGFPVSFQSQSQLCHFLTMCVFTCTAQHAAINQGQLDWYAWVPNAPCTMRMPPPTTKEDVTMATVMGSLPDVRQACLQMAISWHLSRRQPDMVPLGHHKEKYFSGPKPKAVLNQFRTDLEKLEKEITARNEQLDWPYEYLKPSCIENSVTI
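Hydroperoxide product was detected by ferrous iron/xylenol orange as the 573 to 405 nm absorbance ratio. Arachidonic acid at 40 uM (final) was turned over for 30 min at room temperature by 150 nM human 12hLO, pH 7.0 Hepes buffer, after 15 min compound preincubation.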
Sfp inh – blocks B. subtilis Sfp PPTase activity; Q9F4F7; Biochemical Sfp PPTase activity, qHTS; actives 3.5% (n = 310,000); Potency, µM, inactives show largest response in the series, negative = inhibition, most hits filed as inhibitors;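 note: the enzyme is Sfp with the accession as filed and its product quenches rhodamine fluorescence; 0% = enzyme reaction without inhibitor and -100% = no enzyme wells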
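Step 1, compound plus 15 nM Sfp-PPTase, 15 min, room temperature. Step 2, add rhodamine-CoA (5 uM) and BHQ-2-YbbR (12.5 uM). Step 3, read 525/598 nm fluorescence at 0 and 30 min.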
VDR inh – blocks the human vitamin D receptor; VDR-SRC2-3 peptide fluorescence polarization, 2 h; P11473; actives 0.93% (n = 400,000); Potency, µM, without a hit: max response, negative = inhibition, hits mostly inhibitors; note: % is set by controls: 0 for no effect and ±100 for the full control effect
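Two reagent solutions held at 4 deg C in the dark were dispensed, compounds pinned at 23 nl, and the mixture incubated 2 h at room temperature. Read-out: fluorescence polarization of VDR–SRC2-3 peptide binding.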
An asterisk follows results filed as active; ? = inconclusive; nt = no result given; [ ] = dose if it differs, or a comment. Calls come from the whole dose curve; as a rule, active = well fitted curve in the direction sought with a large enough effect; inconclusive = small, poorly fitted or top-dose-only effect, or another doubt; inactive = no such curve, though single readings can be large; an effect the other way counts as inactive or inconclusive. Potency is the fitted concentration of half-maximal effect.

SMILES | GRP78 ERSR act | G9a block | 12-LOX inh | Sfp inh | VDR inh
CCn1cc(CN2CCc3c([nH]c4ccccc34)C2c2ccc(F)c(OC)c2)c(C)n1 (stereo not given) | -3.2% | 44.7µM* | -4.0% | -2.5% | 5.4%
Cc1cc(-c2csc(Nc3ccc(O)cc3)n2)ccc1F | nt | nt | 35.5µM* | nt | nt
COc1cccc(CN2C[C@@H](CO)[C@H](c3ccncc3)C2)c1OC | nt | nt | 64.4% | nt | nt
CNC(=O)CN(C)c1nc(-c2ccccc2)c2ccccc2n1 | nt | nt | -6.8% | nt | nt
CCCn1nnc(NC(=S)NC(=O)Cc2ccccc2)n1 | 1.1% | 31.6µM* | ? | -13.5% | -13.2%
CC(C)(C)c1ccc(C(=O)NNc2cc(Cl)cc(Cl)c2)cc1 | 0.3% | 22.4µM* | 147.9% | 13.7% | 5.2%
CC(=O)OCC(=O)N1N=C(c2ccc3ccccc3c2)CC1c1ccccc1 (stereo not given) | 0.0% | -8.8% | -2.1% | 25.1µM* | -5.9%
COC(=O)c1c(-c2cccs2)csc1NC(=O)c1cc(OC)c(OC)c(OC)c1 | -4.5% | ? | ? | nt | ?
COc1ccc(C(=O)NC(=S)NCc2ccccc2)cc1 | 0.1% | nt | 0.708µM* | -3.2% | ?
CCCNC(=O)c1ccc2c(c1)S(=O)(=O)c1ccccc1C2=O | -6.4% | nt | 24.3% | 2.8% | 3.7%
CC(=O)OCc1nc2sc(C)c(C)c2c(=O)[nH]1 | -0.2% | 19.7%[59 µM] | 30.5% | 1.8% | 2.8%
CC(C)NC[C@@H](O)c1ccc(NS(C)(=O)=O)cc1 | nt | nt | 13.9% | nt | nt
CCC(=O)Nc1ccc2c(c1)ncn2-c1ccccc1OC | -5.4% | 44.7µM* | ? | -23.2% | -10.3%
COc1ccc(CNCc2ccc([N+](=O)[O-])cc2)cc1OC | 1.0% | 12.6µM* | 13.0% | -22.8% | -3.0%
CCCCCCC(=O)Nc1c(O)c2ccccc2[nH]c1=O | -4.0% | ? | 0.0% | 50.1µM* | 14.2%
CC(=O)Nc1ccc(S(=O)(=O)O)c2cc(S(=O)(=O)O)c(N=Nc3ccc(N=Nc4ccc(S(=O)(=O)O)cc4)c4ccc(S(=O)(=O)O)cc34)c(O)c12 | -9.5% | nt | nt | nt | nt
CCOc1ccc(N2C(=O)CC(NCc3ccc(S(N)(=O)=O)cc3)C2=O)cc1 (stereo not given) | 1.9% | -35.0% | -9.6% | 7.8% | ?
OCCNCCSc1ccc(Cl)cc1 | -1.1% | 50.1µM* | ? | -7.8% | -16.8%
COc1ccc(-c2csc(NC(=O)C3CC(=O)N(Cc4ccccc4)C3)n2)cc1OC (stereo not given) | -1.4% | 50.1µM* | ? | 1.6% | 6.4%
COc1ccc(-c2ncccc2OC(=O)C23CC4CC(CC(C4)C2)C3)cc1 | -3.2% | 25.1µM* | -24.8% | -6.9% | -2.8%
CCOc1ccc(S(=O)(=O)[C@H]2CS(=O)(=O)C[C@@H]2NCc2ccco2)cc1 | nt | nt | -16.7% | nt | nt
Cn1c(SCc2csc(-c3ccccn3)n2)nnc1C1CC1 | nt | nt | -20.1% | nt | nt
Cc1cc(C(F)(F)F)nn1Cc1n[nH]c(=S)n1-c1ccc(Cl)cc1 | 3.2% | 1.58µM* | ? | 6.5% | -13.4%
O=C(Oc1ccc(C(=S)N2CCOCC2)cc1)c1ccccc1F | 1.4% | 25.1µM* | 5.2% | 25.1µM* | ?
Cc1n[nH]c(=O)c2c(NC(=O)COC(=O)Cc3c(F)cccc3Cl)oc(C)c12 | -2.2% | 25.1µM* | 18.5% | nt | 9.3%
SMILES | GRP78 ERSR act | G9a block | 12-LOX inh | Sfp inh | VDR inh
CN(CCCC[C@H](CNCc1ccc(-c2ccccc2)cc1)N1C[C@H](c2ccccc2)N(CCc2ccc(Cl)c(Cl)c2)C(=O)C1=O)Cc1ccc(-c2ccccc2)cc1 | nt | ? | nt | 22.4µM* | nt
CCC(=O)Nc1c2c(nn1-c1ccccc1)CSC2 | -3.0% | 8.4% | 20.1% | 13.4% | -15.6%
COc1cc(/C(Cl)=N/O)cc(OC)c1OC | nt | nt | -0.8% | nt | nt
O=C(O)CCNc1nc(C(F)(F)F)nc2ccccc12 | -2.2% | -26.6% | -0.6% | 19.1% | 12.2%
O=C1c2ccccc2-c2onc3c(N4CCN(CCO)CC4)cc(N4CCN(C(=O)c5ccco5)CC4)c1c23 | -19.5% | 28.2µM* | 16.7% | 5.01µM* | -0.7%
CCN(CC)CCCNC(=O)C(C)Sc1nc(-c2ccccc2)cc(C(F)(F)F)n1 (stereo not given) | -4.5% | nt | -6.7% | 12.4% | 0.9%
COc1ccc(Nc2ccc([N+](=O)[O-])cn2)cc1 | -0.9% | -4.2% | 28.2µM* | 13.3% | -0.4%
CCCCCC(=O)N1CCN(CCNc2cc(=O)oc3ccccc23)CC1 | nt | nt | -18.6% | nt | nt
CCOC(=O)CC(=O)COc1nc2cc3c(nc2o1)CCCC3 | 4.8% | 44.7µM* | ? | -6.0% | -13.8%
CCCOc1ccc(C(=O)NC(=S)Nc2nc(C)c(C(=O)N(C)C)s2)cc1 | 4.1% | 11.2µM* | ? | -0.7% | 37.2%
CCCCCn1c2c(c(=N)c3ccccc31)CCC2 | -5.7% | 50.1µM* | ? | ? | -3.7%
FC(F)Sc1ccc(NC(=S)NC2CCCC2)cc1 | -2.6% | 30.7% | ? | 11.8% | 0.1%
COc1ccc(-c2nc(C3CC(=O)N(c4ccc(OC)c(OC)c4)C3)no2)cc1OC (stereo not given) | nt | nt | 47.6% | nt | nt
COc1ccc(CNc2ncnc3c2CN(C2CCC2)C(=O)CN3C)cc1 | nt | nt | -28.6% | nt | nt
CCOC(=O)C1C(c2cc(OC)c(OC)c(OC)c2)NC(=S)NC1(O)C(F)(F)F (stereo not given) | -2.4% | ? | ? | 79.4µM* | -15.8%
O=C1N(Cc2cccnc2)C[C@@H]2C[C@@H](c3ccc(-c4ccccc4)cc3)N3CCC[C@@]123 | 0.1% | 50.1µM* | -0.3% | -25.9% | 0.3%
Cc1ccc(CN2CCCn3nc(C)c(-c4ccccc4-c4ccccc4)c32)o1 | nt | nt | 53.2%[176 µM] | nt | nt
COc1ccc(N2CCN(C(=O)COC(=O)c3ccc(C)o3)CC2)cc1 | -4.5% | 50.1µM* | -17.7% | nt | 2.3%
Cc1ccc(C2=NN(CCC(=O)NCCCN3CCOCC3)C(=O)CC2)cc1 | -3.4% | 24.2%[59 µM] | 1.8% | 27.1% | -16.0%
COc1ccc(C(=O)c2c(N)c(C#N)c3n2CCC3)cc1 | nt | nt | -24.2% | nt | nt
CCOC(=O)c1c(N)sc2c1CCC1C(=O)N(C3CCCCC3)C(=O)C21 (stereo not given) | -2.6% | ? | ? | 20µM* | -9.2%
O=C(COC(=O)/C=C/c1ccc([N+](=O)[O-])cc1)NC1CCCCC1 | -3.0% | ? | 28.6% | nt | -1.8%
Cn1nc(C(F)(F)F)c(Br)c1C(=O)Nc1sc2c(c1C(N)=O)CCC2 | nt | nt | -21.0% | nt | nt
c1ccc2[nH]c(CN3CCCCCC3)nc2c1 | -5.7% | 28.2µM* | 18.4% | -2.5% | 4.5%
CC(C)(C)OC(=O)NC(CC(=O)OCc1ccccc1)C(=O)O (stereo not given) | 1.9% | 3.5%[59 µM] | 0.6% | 15.6% | -5.5%
CC(NC(=O)C1CCN(S(=O)(=O)c2ccc3nc4c(c(C(=O)O)c3c2)CCCC4)CC1)c1ccccc1 (stereo not given) | -1.9% | 39.8µM* | ? | 11.3% | ?
Cc1ccc(NC(=O)c2ncn[nH]2)cc1 | 1.4% | 1.7% | 1.1% | 2.6% | -11.8%
O=C(NC(=S)Nc1cc(Cl)ccc1O)c1cccc(Br)c1 | 8.8% | 70.8µM* | 0.0% | -11.5% | -1.0%
